Assay [1] is described as follows: qHTS assay to identify small molecule antagonists of the glucocorticoid receptor (GR) signaling pathway - cell viability counter screen (AID 720693). Note: nearly all actives have a fitted effect of over 55% in size. Note: potency is the fitted concentration of half-maximal effect. Background: qHTS replaces the single test concentration by a dilution series.
Assay [2] is described as follows: qHTS assay for identifying genotoxic compounds that show differential cytotoxicity against isogenic chicken DT40 cell lines with known DNA damage response pathways - wild type cell line (AID 743012). Note: nearly all actives have a fitted effect of over 60% in size. Note: potency is the fitted concentration of half-maximal effect. In a few lines:
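Cells (DT40 wild type, 300/well) are treated with DMSO-dissolved compounds after a ~0.5 h pre-incubation and kept 40 h at 37 C/5% CO2. Viability is then measured by CellTiter-Glo luminescence following 30 min at room temperature.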

A short description of assay [3]: qHTS assay for identifying genotoxic compounds that show differential cytotoxicity against isogenic chicken DT40 cell lines with known DNA damage response pathways - Rev3 mutant cell line (AID 743014). Note: nearly all actives have a fitted effect of over 55% in size. Note: potency is the fitted concentration of half-maximal effect.
Assay [4] in a line: qHTS assay for identifying genotoxic compounds that show differential cytotoxicity against isogenic chicken DT40 cell lines with known DNA damage response pathways - Rad54/Ku70 mutant cell line (AID 743015). Note: nearly all actives have a fitted effect of over 60% in size. Note: potency is the fitted concentration of half-maximal effect.
Assay [5] deals with Androgen receptor (Homo sapiens) (UniProt P10275). Description: qHTS assay to identify small molecule agonists of the androgen receptor (AR) signaling pathway using the MDA cell line (AID 743040; note: nearly all actives have a fitted effect of over 20% in size). In a few lines:
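After a 5 h incubation at 37C and 0% CO2, MDA-kb2 reporter cells were dosed with compounds in DMSO and kept 16 h under the same conditions. Luciferase activity was then read as luminescence with ONE-Glo.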

The nature of assay [6]: qHTS assay to identify small molecule antagonists of the androgen receptor (AR) signaling pathway using the MDA cell line - cell viability counter screen (AID 743041; note: nearly all actives have a fitted effect of over 45% in size; note: potency is the fitted concentration of half-maximal effect). The method in brief: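 R1881-driven MDA-kb2 AR-luc cells, 3,000/well, were dosed with library compounds for 16 h; cell health came from CellTiter-Fluor fluorescence in the reporter wells.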
Assay [7] concerns the target Androgen receptor (Homo sapiens) (UniProt P10275). Put plainly: qHTS assay to identify small molecule antagonists of the androgen receptor (AR) signaling pathway using the MDA cell line (AID 743042; note: nearly all actives have a fitted effect of over 55% in size; note: potency is the fitted concentration of half-maximal effect). In a few lines:
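Antagonist mode: compounds plus R1881 agonist added to MDA-kb2 AR-luc cells, incubated 16 h at 37C. Luciferase reporter luminescence quantified, with multiplexed CellTiter-Fluor readout for cell viability.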

Assay [8] can be described thus: qHTS assay to identify small molecule antagonists of the androgen receptor (AR) signaling pathway - cell viability counter screen (AID 743033; note: nearly all actives have a fitted effect of over 45% in size).
In assay [9] the target is Androgen receptor (Homo sapiens) (UniProt P10275). Description: qHTS assay to identify small molecule antagonists of the androgen receptor (AR) signaling pathway (AID 743035; active = well fitted inhibition curve with a large enough effect in the signal ratio in the repeat runs, not every such curve was filed as active; the % refers to the signal ratio). In a few lines: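 Antagonism is scored as loss of R1881-driven beta-lactamase reporter expression in HEK293 cells carrying the reporter under a UAS element, after 16 h co-treatment at 37C and a 2 h room-temperature FRET substrate read.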
Chain of Androgen receptor (Homo sapiens) (P10275 whole entry, looked up): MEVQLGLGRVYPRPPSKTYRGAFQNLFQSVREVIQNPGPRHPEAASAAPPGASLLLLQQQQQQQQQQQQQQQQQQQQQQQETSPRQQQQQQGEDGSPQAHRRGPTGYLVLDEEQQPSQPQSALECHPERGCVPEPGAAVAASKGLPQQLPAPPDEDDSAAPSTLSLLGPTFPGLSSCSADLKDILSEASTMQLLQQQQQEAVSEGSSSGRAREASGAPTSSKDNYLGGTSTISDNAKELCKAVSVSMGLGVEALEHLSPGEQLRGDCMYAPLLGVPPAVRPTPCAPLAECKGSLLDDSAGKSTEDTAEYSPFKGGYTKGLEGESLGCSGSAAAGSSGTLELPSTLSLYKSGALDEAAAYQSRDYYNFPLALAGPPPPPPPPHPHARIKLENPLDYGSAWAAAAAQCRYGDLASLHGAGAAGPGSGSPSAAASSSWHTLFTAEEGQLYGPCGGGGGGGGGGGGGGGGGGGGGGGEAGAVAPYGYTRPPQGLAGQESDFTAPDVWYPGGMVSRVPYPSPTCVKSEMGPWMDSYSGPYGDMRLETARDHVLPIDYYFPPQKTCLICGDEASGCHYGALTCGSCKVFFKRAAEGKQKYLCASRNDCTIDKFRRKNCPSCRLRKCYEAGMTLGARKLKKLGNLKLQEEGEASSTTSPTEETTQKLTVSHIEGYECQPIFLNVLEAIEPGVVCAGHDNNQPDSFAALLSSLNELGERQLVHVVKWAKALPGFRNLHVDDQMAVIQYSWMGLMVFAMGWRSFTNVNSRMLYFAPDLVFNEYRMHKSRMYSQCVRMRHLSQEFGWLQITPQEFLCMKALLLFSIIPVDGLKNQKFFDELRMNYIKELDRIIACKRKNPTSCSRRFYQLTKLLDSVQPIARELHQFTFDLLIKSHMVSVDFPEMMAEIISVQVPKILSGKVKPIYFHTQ

The target is the same in assay [10]. Put plainly: qHTS assay to identify small molecule agonists of the androgen receptor (AR) signaling pathway (AID 743036; active = well fitted activation curve with a large enough effect in the signal ratio in the repeat runs, with a control signal flat, not every such curve was filed as active; the % refers to the signal ratio). In a few lines: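 Reporter line: GeneBLAzer AR-UAS-bla-GripTite (HEK293). Steps: plate cells, 4 h rest, add compounds, 16 h at 37C, add LiveBLAzer B/G substrate, 2 h at RT, read fluorescence.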

SMILES strings stand for the structures. Where “and” joins values, the source holds several entries; their conditions need not be identical. Equal values may be shown once. Unmarked numbers belong to inactive results. Inconclusive results are not listed. Calls of active or inactive are those of the source. Unless noted, calls come from the whole dose curve; as a rule, active = well fitted curve in the direction sought with a large enough effect in the repeat runs; inconclusive = weak or mixed curves; inactive = no such curve, though single readings can be large; an effect the other way counts as inactive or inconclusive.

On to `Cc1ccc2c(Cl)cc(Cl)c(O)c2n1`, for which the Potency in assay [1] is 23.9 µM (active); in [2], 1.88 µM (active); in [3], 2.37 µM (active); in assay [4] it was 1.88 µM (active); in [6], 9.44 µM (active); in assay [7] it was 2.66 µM (active). The outcome in [5] was inactive.

`C[C@@H](O)[C@H]1C(=O)N2C(C(=O)O)=C(S[C@@H]3CN[C@H](CNS(N)(=O)=O)C3)[C@H](C)[C@H]12`: the Potency result in [1], in assay [2], in assay [4], in assay [8] and in assay [6] was “inactive” throughout.

As for `CCC(C)C1N=C(C)C(C)S1` (centres undefined), the Potency entry in assay [1], in assay [2], in assay [3], in assay [8] and in assay [6] was “inactive” throughout.

In the case of `FC1(F)C(F)(F)C(F)(F)C2(F)C(F)(C1(F)F)C(F)(F)C(F)(F)C1(F)C(F)(F)C(F)(F)C(F)(F)C(F)(F)C12F` (centres undefined), the Potency entry in assay [1], in [2], in assay [3], in [4] and in assay [6] was “inactive” in each case.

Regarding `COc1cccc([C@H](O)C2CCN(CCc3ccc(F)cc3)CC2)c1OC`, the Potency entry in assay [1] and in assay [6] was “inactive” throughout. For the same compound, the Potency is 27.3 µM (active) in [2], 1.72 µM (active) in [3] and 4.33 µM (active) in [4].

For `CC(CCl)OC(C)CCl` (centres undefined), the Potency result in [1], in assay [2], in assay [3], in assay [4] and in [6] was “inactive” each time.

In the case of `c1ccc(CCNc2nc(-c3ccccc3)cs2)cc1`, the Potency result in [1] and in assay [6] was “inactive” in each case. The Potency is 29.8 µM (active) in assay [2], 29.8 µM (active) in assay [3] and 33.5 µM (active) in [4].

`C/C(=C\C(C)CC(C)CC(C)C)C1CC(=O)OC1=O` (centres undefined): the Potency result in assay [1], in [2], in [3], in assay [4] and in [6] was “inactive” in each case.

Turning to `CC1=CC(=C(c2ccc(N)cc2)c2ccc(N)cc2)C=CC1=N`, in assay [1], the Potency result is “inactive”. The Potency in [2] is 5.31 µM (active); in assay [3], 5.96 µM (active) and 3.1 µM (active); in assay [4] it was 5.96 µM (active); in assay [6], 7.5 µM (active).

Turning to `Nc1ccc(-c2ccc(F)cc2)cc1`, the Potency result in [1] and in [6] was “inactive” throughout. For the same compound, the Potency is 68.6 µM (active) in [2], 48.6 µM (active) in assay [3] and 68.6 µM (active) in [4].

In the case of `Nc1ncnc2c1ncn2[C@@H]1O[C@H](CO)[C@@H](O)[C@H]1O`, the Potency entry in assay [1], in assay [2], in assay [3] and in assay [6] was “inactive” each time.

Consider `CCCCOC(=O)CC#N`, for which the Potency entry in assay [1], in assay [2], in assay [4], in [8] and in [6] was “inactive” in each case.

For `O=[N+]([O-])c1ccc(Cl)cc1Cl`, the Potency result in assay [1], in [2], in assay [3], in assay [4] and in [6] was “inactive” in each case.

Take `CCCc1ccc(OC)cc1`: the Potency result in [1], in [2], in assay [4], in assay [8], in assay [9] and in assay [6] was “inactive” throughout. Moreover, the Potency result in [7] was “inactive”. Besides, the result in assay [5] was inactive.

For the compound `Cc1ccc(S(=O)(=O)NC(=O)NC2CCCC2)cc1`, the Potency entry in assay [1], in assay [2], in assay [3], in assay [4] and in assay [6] was “inactive” in each case.

In the case of `C(/C=C/C=C/Nc1ccccc1)=Nc1ccccc1`, the Potency entry in [1], in assay [2], in assay [3], in assay [8] and in [6] was “inactive” each time.

With `Nc1ccc(C(=O)Oc2ccccc2)c(O)c1`, the Potency result in [1], in [3] and in [6] was “inactive” throughout. Besides, the Potency in assay [2] and in assay [4] was 29.8 µM (active) each time.

Regarding `CCc1ccc2c(c1)C(=O)c1ccccc1C2=O`, the Potency entry in assay [1], in assay [2] and in assay [4] was “inactive” throughout.

In the case of `Cc1cc(N)n(-c2ccccc2)n1`, the Potency result in assay [1], in assay [2], in assay [4], in assay [8] and in assay [6] was “inactive” in each case.

On to `C[Si](C)(C)O[Si](C)(C)O[Si](C)(C)C`, for which the Potency result in [1], in [2], in assay [3], in [4] and in [6] was “inactive” each time.

In the case of `Nc1cccc2c(=O)[nH][nH]c(=O)c12`, the Potency result in assay [1], in assay [2], in assay [3], in assay [4] and in [6] was “inactive” throughout.

With `COc1cc(C)c(Cc2cnc(N)nc2N)cc1OC`, the Potency result in assay [1], in assay [8] and in assay [6] was “inactive” throughout. Besides, the Potency in assay [2] and in assay [4] was 26.6 µM (active) in each case.

As for `CC(=O)OCC(=O)[C@@]1(O)CC[C@H]2[C@@H]3CCC4=CC(=O)C=C[C@]4(C)[C@@]3(F)[C@@H](O)C[C@@]21C`, the Potency entry in assay [1], in [2], in assay [4], in assay [8] and in [6] was “inactive” throughout.

For the compound `NC(=O)c1cc[n+](CC2=C(C(=O)[O-])N3C(=O)[C@@H](NC(=O)Cc4cccs4)[C@H]3SC2)cc1`, the Potency entry in [1], in assay [2], in assay [3], in assay [4] and in assay [6] was “inactive” each time.

As to `CCCCCO`, the Potency result in [1], in [2], in assay [3], in assay [4] and in [6] was “inactive” throughout.

In the case of `CCCCCCCCC(=O)OCC(C)OC(=O)CCCCCCCC` (centres undefined), the Potency entry in assay [1], in assay [2], in assay [3], in assay [8] and in assay [6] was “inactive” each time.

For the compound `CC1(C)CC(O)CC(C)(C)N1[O]`, the Potency result in assay [1], in assay [2], in assay [3], in assay [4] and in [6] was “inactive” each time.

Take `CC(C)CCCCCOC(=O)CS`: the Potency entry in assay [1] and in [6] was “inactive” throughout. In addition, the Potency was 61.1 µM (active) in assay [2], 54.5 µM (active) in assay [3] and 54.5 µM (active) in assay [4].

On to `CC(C)(C)NCC(O)COc1ccc(NC(=O)NC2CCCCC2)cc1` (centres undefined), for which the Potency result in assay [1], in [8] and in [6] was “inactive” in each case. In addition, the Potency in assay [2] was 29.8 µM (active); in assay [4], 26.6 µM (active).

For the compound `CC(C)Oc1ccccc1O`, the Potency result in [1], in [3] and in assay [4] was “inactive” throughout.

On to `CCc1cnc(C(=O)O)c(C(=O)O)c1`, for which the Potency result in assay [1], in assay [2], in assay [4], in [8] and in assay [6] was “inactive” throughout.

Turning to `O=C(O)c1cc(C(=O)O)c(C(=O)O)cc1C(=O)O`, the Potency entry in assay [1], in assay [3], in assay [4], in assay [8], in [9] and in [6] was “inactive” each time. Also, the Potency result in assay [7] was “inactive”. For the same compound, the compound was called inactive in assay [10] and in assay [5].

As for `O=C1c2ccccc2C(=O)C1c1ccc2cc(S(=O)(=O)O)cc(S(=O)(=O)O)c2n1`, the Potency entry in assay [1], in assay [2] and in [8] was “inactive” each time. Moreover, the Potency in [6] was 52.5 µM (active).

For `O=C(Cl)c1ccc(F)c(Cl)c1`, the Potency result in assay [1], in assay [3], in [4], in assay [8] and in assay [6] was “inactive” in each case.

On to `Cc1nc(C)c(C)nc1C`, for which the Potency entry in assay [1], in assay [3], in [8], in [9], in assay [6] and in assay [7] was “inactive” each time. Moreover, the outcome in assay [10] and in assay [5] was inactive.

On to `c1ccc(CN(Cc2ccccc2)Cc2ccccc2)cc1`, for which the Potency result in [1], in assay [2], in assay [4], in assay [8] and in [6] was “inactive” each time.

Turning to `CCOC(=O)CC(O)(CC(=O)OCC)C(=O)OCC`, the Potency entry in assay [1], in assay [2], in [8] and in assay [6] was “inactive” each time.

Turning to `CCc1c(C)[nH]c2c1C(=O)C(CN1CCOCC1)CC2` (centres undefined), the Potency entry in assay [1], in assay [3], in assay [4], in assay [8] and in [6] was “inactive” in each case.

Regarding `c1ccc(-c2ccc(-c3ccccc3)cc2)cc1`, the Potency result in assay [1], in assay [3], in assay [4], in assay [8] and in [6] was “inactive” throughout.

With `O=c1[nH]nc(-c2ccc([N+](=O)[O-])o2)o1`, the Potency result in [1] and in assay [8] was “inactive” in each case. The Potency in [3] was 19.3 µM (active).

Regarding `[O-][n+]1ccc(Cl)cc1`, the Potency result in assay [1], in [3], in [4], in assay [8] and in [6] was “inactive” throughout.

Turning to `C=CC(O)CCCCC` (centres undefined), the Potency entry in assay [1], in [3], in assay [4], in assay [8] and in assay [6] was “inactive” each time.

As to `O=C(O)c1ccccc1-n1cc(C(=O)O)c(=O)c2cc(Nc3c(F)cc(F)cc3Cl)c(Cl)cc21`, the Potency entry in assay [1], in assay [3], in assay [4] and in [6] was “inactive” in each case.

For the compound `CCCCCCCCCCCCSCCOCCO`, the Potency entry in assay [1], in [3], in [4], in assay [8] and in assay [6] was “inactive” in each case.

Turning to `Sc1nc(S)nc(S)n1`, the Potency entry in assay [1], in [3], in assay [4] and in [6] was “inactive” in each case.

As to `CCCCCCCCS`, the Potency entry in assay [1], in [3], in assay [4] and in assay [6] was “inactive” throughout.

In the case of `COC(=O)c1cc(Cl)ccc1[N+](=O)[O-]`, the Potency result in assay [1], in assay [2], in [4] and in assay [6] was “inactive” throughout.

In the case of `O=P(c1ccccc1)(c1ccccc1)c1ccccc1`, the Potency entry in assay [1], in assay [8] and in assay [6] was “inactive” each time. Also, the Potency in assay [3] and in assay [4] was 61.1 µM (active) in each case.

The values are drawn from PubChem BioAssay (Tox21).
